What all share (assay): yeast three-hybrid, YBZ-1, SC-Leu-His + 0.5 mM 3-AT, 4 days
Holding throughout (conditions): tags: N-Gal4 AD-HA kept; label: inside an RPR1-promoter hybrid RNA with tandem MS2 sites; ssRNA

For one assay, the target named is PUM1 PUF domain R8-KFA (Homo sapiens, UniProt Q14671 828-1176, N1122K;Y1123F;Q1126A). The essentials: (§1)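 Sequencing with Illumina followed PCR amplification of the repeat regions from transformants grown four days on SC-Leu (input) or SC-Leu-His + 0.5 mM 3-AT (selection). The transformants were strain YBZ-1 with a LexA–MS2 coat fusion and a HIS3 reporter, carrying Pumilio-1 PUF domain libraries and matching RNA elements. The interaction score is the log change in variant frequency from input to selection, computed in log2 with a pseudocount of 1 for absent variants.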

In another assay the target is PUM1 PUF domain R7-KWK (Homo sapiens, UniProt Q14671 828-1176, S1079K;N1080W;E1083K). The essentials:
as §1

A further assay concerns the target PUM1 PUF domain R5-RNG (Homo sapiens, UniProt Q14671 828-1176, C1007R;R1008N;Q1011G). The essentials: as §1
The target of the next assay is PUM1 PUF domain R5-LYG (Homo sapiens, UniProt Q14671 828-1176, C1007L;R1008Y;Q1011G). The essentials: as §1
The next assay has as its target PUM1 PUF domain R3-TFG (Homo sapiens, UniProt Q14671 828-1176, C935T;R936F;Q939G). The essentials: as §1
The target in the next assay is PUM1 PUF domain R5-EAE (Homo sapiens, UniProt Q14671 828-1176, C1007E;R1008A;Q1011E). The essentials:
as §1

Another assay concerns the target PUM1 PUF domain R5-WHY (Homo sapiens, UniProt Q14671 828-1176, C1007W;R1008H;Q1011Y). The essentials:
as §1

A further assay deals with PUM1 PUF domain R2-AYW (Homo sapiens, UniProt Q14671 828-1176, N899A;Q903W). The essentials: as §1
For another assay, the target named is PUM1 PUF domain R3-RSW (Homo sapiens, UniProt Q14671 828-1176, C935R;R936S;Q939W). The essentials:
as §1

The next assay deals with PUM1 PUF domain R3-LFT (Homo sapiens, UniProt Q14671 828-1176, C935L;R936F;Q939T). The essentials: as §1
The next assay has as its target PUM1 PUF domain R3-IFV (Homo sapiens, UniProt Q14671 828-1176, C935I;R936F;Q939V). The essentials: as §1
The target of the next assay is PUM1 PUF domain R3-DHV (Homo sapiens, UniProt Q14671 828-1176, C935D;R936H;Q939V). The essentials: as §1
Another assay addresses PUM1 PUF domain R7-RSR (Homo sapiens, UniProt Q14671 828-1176, S1079R;N1080S;E1083R). The essentials:
as §1

Regarding “GGCUAGAACUAGUGGAUCCCCCGGCGCCCGGCGGCUCGAGCCCGGGUAAGCGUAAAUAGUCUGCAUGCCGCCGGGCGCCAUGCCUGCAGGUCGACUCUAGAAAACAUG”, the binding signal with PUM1 PUF domain R8-KFA was 6.97 log2 enrichment (interaction score).

Take “GGCUAGAACUAGUGGAUCCCCCGGCGCCCGGCGGCUCGAGCCCGGGUAAGUAUAAAUAGUCUGCAUGCCGCCGGGCGCCAUGCCUGCAGGUCGACUCUAGAAAACAUG”: in the assay with PUM1 PUF domain R7-KWK, the binding signal was 2.56 log2 enrichment (interaction score). “GGCUAGAACUAGUGGAUCCCCCGGCGCCCGGCGGCUCGAGCCCGGGUAAGUGUUAAUAGUCUGCAUGCCGCCGGGCGCCAUGCCUGCAGGUCGACUCUAGAAAACAUG”: the binding signal with PUM1 PUF domain R5-RNG is 4.63 log2 enrichment (interaction score); with PUM1 PUF domain R5-LYG, 2.42 log2 enrichment (interaction score). For “GGCUAGAACUAGUGGAUCCCCCGGCGCCCGGCGGCUCGAGCCCGGGUAAGUGUAACUAGUCUGCAUGCCGCCGGGCGCCAUGCCUGCAGGUCGACUCUAGAAAACAUG”, in the assay with PUM1 PUF domain R3-TFG, the binding signal was 0.95 log2 enrichment (interaction score).

On to “GGCUAGAACUAGUGGAUCCCCCGGCGCCCGGCGGCUCGAGCCCGGGUAAGUGUGAAUAGUCUGCAUGCCGCCGGGCGCCAUGCCUGCAGGUCGACUCUAGAAAACAUG”, for which the binding signal in the assay with PUM1 PUF domain R5-EAE was 3.11 log2 enrichment (interaction score); with PUM1 PUF domain R5-WHY it was 5.78 log2 enrichment (interaction score). For “GGCUAGAACUAGUGGAUCCCCCGGCGCCCGGCGGCUCGAGCCCGGGUAAGUGUAAAAAGUCUGCAUGCCGCCGGGCGCCAUGCCUGCAGGUCGACUCUAGAAAACAUG”, in the assay with PUM1 PUF domain R2-AYW, the binding signal was 3.05 log2 enrichment (interaction score). “GGCUAGAACUAGUGGAUCCCCCGGCGCCCGGCGGCUCGAGCCCGGGUAAGUGUAAGUAGUCUGCAUGCCGCCGGGCGCCAUGCCUGCAGGUCGACUCUAGAAAACAUG”: the binding signal with PUM1 PUF domain R3-RSW was 0.87 log2 enrichment (interaction score); with PUM1 PUF domain R3-TFG, 2.15 log2 enrichment (interaction score); with PUM1 PUF domain R3-LFT, 6.89 log2 enrichment (interaction score); in the assay with PUM1 PUF domain R3-IFV, 3.32 log2 enrichment (interaction score); with PUM1 PUF domain R3-DHV, 1.77 log2 enrichment (interaction score). Turning to “GGCUAGAACUAGUGGAUCCCCCGGCGCCCGGCGGCUCGAGCCCGGGUAAGUUUAAAUAGUCUGCAUGCCGCCGGGCGCCAUGCCUGCAGGUCGACUCUAGAAAACAUG”, the binding signal with PUM1 PUF domain R7-RSR is 4.84 log2 enrichment (interaction score).

(Values after publication PMC8384837, “Expanding the binding specificity for RNA recognition by a PUF domain”.)
